Rows were chosen to be rich in hits. Some 9.5% of all compounds tested hit in one or more screens of this group.
ALDH1A1 block: ALDH1A1 (human) enzyme inhibition | P00352 | Purified ALDH1A1, NADH fluorescence, propionaldehyde substrate | Potency, µM (highest dose often 75.3 µM), for inactives: at the highest dose activity, negative = inhibition, actives largely listed as inhibitors | hit rate 7.3% among 220,000 | AID 1030; active = well fitted inhibition curve with a large enough effect, not every such curve was filed as active; inconclusive = small, poorly fitted or top-dose-only effect, or another doubt; inactive = no such curve, though single readings can be large or run the other way;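 also: plate controls were no enzyme wells and a reference inhibitor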
Target sequence (P00352 whole entry, looked up): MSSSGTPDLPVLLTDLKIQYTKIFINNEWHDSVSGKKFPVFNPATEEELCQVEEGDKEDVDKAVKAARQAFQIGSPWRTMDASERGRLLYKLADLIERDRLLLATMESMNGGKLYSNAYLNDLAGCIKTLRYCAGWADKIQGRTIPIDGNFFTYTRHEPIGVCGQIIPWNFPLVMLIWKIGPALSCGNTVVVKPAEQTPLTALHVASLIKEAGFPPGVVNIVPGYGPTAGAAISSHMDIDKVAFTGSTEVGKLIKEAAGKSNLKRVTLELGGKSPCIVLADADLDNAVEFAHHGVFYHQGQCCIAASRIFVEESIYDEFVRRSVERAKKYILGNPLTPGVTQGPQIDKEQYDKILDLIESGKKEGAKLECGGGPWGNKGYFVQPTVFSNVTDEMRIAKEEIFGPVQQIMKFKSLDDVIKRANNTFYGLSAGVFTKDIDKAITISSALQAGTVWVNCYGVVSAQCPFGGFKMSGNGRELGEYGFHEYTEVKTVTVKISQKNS
Tau fibril FP: blocks human tau fibril formation measured by polarization | P10636 | K18 P301L tau heparin fibrillization, Alexa594 FP, 6 h | Potency, µM (top dose mostly 57.7 µM), without a hit: at the top dose activity, negative = inhibition, usual class: inhibitors | hit rate 0.39% among 280,000; also: nearly all actives have a fitted effect of over 55% in size
Target sequence (P10636 561-689 P618L limits assumed): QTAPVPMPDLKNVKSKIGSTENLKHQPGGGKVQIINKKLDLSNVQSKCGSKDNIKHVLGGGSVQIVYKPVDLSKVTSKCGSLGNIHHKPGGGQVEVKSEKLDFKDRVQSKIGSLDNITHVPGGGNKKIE
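Recombinant K18 P301L […], labeled with Alexa 594 at 0.24 uM over 15 uM unlabeled; heparin inducer 20 uM final; 37 C, 6 hr; FP endpoint.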
Tau fibril ThT: inhibitors of human tau fibril formation, thioflavin T binding. P10636. recombinant tau K18 P301L, heparin-induced fibrillization, ThT fluorescence. Potency, µM (top dose mostly 57.4 µM), without a hit: top-dose activity, negative = inhibition, actives largely listed as inhibitors. hit rate 2.1% among 270,000; also: nearly all actives have a fitted effect of over 55% in size
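Heparin-induced fibrillization of the P301L-mutant K18 repeat-domain fragment of human tau was followed by ThT binding in quantitative high-throughput format.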
HPGD inh: inhibitors of human 15-hydroxyprostaglandin dehydrogenase (HPGD) | hit rate 4.3% among 150,000 | AID 894 | purified HPGD, NADH fluorescence kinetic, PGE2 substrate | Potency, µM, without a hit: top-dose activity change, negative = inhibition, actives largely listed as inhibitors | P15428; active = well fitted inhibition curve with a large enough effect, not every such curve was filed as active; inconclusive = small, poorly fitted or top-dose-only effect, or another doubt; inactive = no such curve, though single readings can be large or run the other way
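20 nM HPGD preincubated 15 min at room temperature with compound in 50 mM Tris-HCl pH 8, 0.01% Tween 20. Started with 1 mM NAD+ and 30 uM prostaglandin E2; NADH fluorescence (360/450 nm) read 5 times over 30-s intervals, last minus first.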
Tau fluor cs: counter-screen for tau fibril formation inhibitors; tau K18 P301L Alexa594 fluorescence, heparin fibrillization; Potency, µM (highest dose often 57.7 µM), without a hit: at the highest dose activity change, negative = decrease; hit rate 0.93% among 280,000; also: nearly all actives have a fitted effect of over 55% in size
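Human tau K18 P301L (15 uM unlabeled, 0.24 uM Alexa 594-labeled) in 100 mM sodium acetate pH 7 with 20 uM heparin, 6 hr at 37 C. ThT 30 uM added, 1 hr ambient; Alexa 594 FP and total fluorescence read at 555/632 nm.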
NPSR antagonist: antagonists of human neuropeptide S receptor cAMP signaling; Q6W5P4; AID 1461; CHO-NPSR cells, cAMP TR-FRET, antagonist mode; Potency, µM (titrated, usually from 38.3 µM), without a hit: at the top dose activity change, negative = inhibition, actives largely listed as inhibitors; hit rate 1% among 220,000; also: nearly all actives have a fitted effect of over 50% in size
* hit, by the source's call; ? = inconclusive; / = no result given; [ ] = another dose, or the depositor's remark. Unless noted, calls follow the shape of the dose curve; as a rule, active = well fitted curve in the direction sought with a large enough effect; inconclusive = small, poorly fitted or top-dose-only effect, or another doubt; inactive = no such curve, though single readings can be large; an effect the other way counts as inactive or inconclusive. Unless noted, % is scaled to controls: 0 for no effect and ±100 for the full control effect; potency is read from the fitted curve at half-maximal effect.

SMILES	ALDH1A1 block	Tau fibril FP	Tau fibril ThT	HPGD inh	Tau fluor cs	NPSR antagonist
Cc1ccc(S(=O)(=O)N2CCN(CC(=O)N/N=C\c3cccnc3)CC2)cc1	3.0%	3.3%	-10.2%	1.0%	-1.5%	15.1%
O=C1C=C(O)c2cccc(O)c2C1=O	/	-4.6%	?	/	-13.8%	-10.6%
O=C(CC1C(=O)CCCC1=O)c1ccccc1	8.91µM*	?	?	/	-27.5%	8.2%
Cc1ccc(Nc2nnc(-c3ccc(N4CCOCC4)c([N+](=O)[O-])c3)c3ccccc23)cc1	?	10.5%	?	-16.3%	-27.2%	-17.2%
Cc1cc(NO)nc(-c2ccc(Br)cc2)n1	?	1.3%	-8.0%	-10.2%	-7.4%	19.4%[46.1 µM]
Cc1cc(Cl)cc(Cl)c1CNc1c([N+](=O)[O-])c(=O)oc2ccccc12	10µM*	-4.5%	-6.7%	?	-13.7%	-17.1%
N#Cc1cccc(NC(=O)N2CCCC3(CCN(C(=O)c4ccco4)CC3)C2)c1	22.4µM*	/	/	-22.6%	/	/
Cc1cc(OC(C)C)c2c(-c3ccccc3)cc(=O)oc2c1	?	-12.8%	-19.3%	?	-15.9%	-19.9%[46.1 µM]
C=C[C@@]1(C)CC(=O)[C@@]2(O)[C@@]3(C)[C@@H](O)CCC(C)(C)[C@@H]3[C@H](O)[C@H](OC(C)=O)[C@@]2(C)O1	8.0%	10.1%	-1.6%	-8.2%	-0.6%	/
O=C(c1ccco1)N1CCN(CC(O)COc2ccc3oc4ccccc4c3c2)CC1 (stereo not drawn)	-10.1%	-3.3%	?	-9.2%	-16.3%	-2.7%[46.1 µM]
CCCCCCNc1ncnc2c1sc1nc(N3CCOCC3)c3c(c12)CCCC3	/	-2.1%	2.0%	/	-6.8%	/
O=C(CSCc1c(Cl)cccc1Cl)NN=C1CCCC1	1.58µM*	2.8%	-5.4%	/	-6.1%	7.7%
CCN1CCN(Cc2c(O)ccc3c2O/C(=C\C=C\c2ccccc2OC)C3=O)CC1	?	0.4%	?	?	?	-30.2%
COc1nccnc1NS(=O)(=O)c1ccc(NC(=S)NC(=O)c2ccc(F)cc2)cc1	14.1µM*	-4.9%	-2.7%	-11.2%	6.8%	-15.5%
CCOC(=O)c1cc(-c2ccc(C)cc2)n(CCC(=O)NCCCOC)c1C	4.5%	?	-3.2%	-27.8%	-3.3%	-7.5%[46.1 µM]
CCOc1ccc(C(=O)Nc2nnc(S(=O)(=O)N(CC)c3ccccc3C)s2)cc1	/	-10.0%	?	/	?	/
Cc1cccc(OCC(=O)N/N=C/C=C/c2ccco2)c1	?	-12.8%	?	-7.1%	-21.9%	-30.2%
OCc1ccncc1.OCc1ccncc1.[Cl][Pt]([Cl])([Cl])[Cl]	2.82µM*	/	/	?	/	/
CCOc1ccccc1NS(=O)(=O)c1ccc2c(c1)CC(C)N2C(=O)C1CCC1 (stereo not drawn)	/	-2.9%	-10.5%	/	-16.7%	/
COC(=O)c1sc(NC(=O)c2cc3c(s2)CCCC3)nc1C	-13.6%	-4.7%	-17.7%	-10.7%	-7.2%	-17.0%[46.1 µM]
O=C(Nc1ccon1)c1csc2ccccc12	?	-1.3%	-4.2%	25.1µM*	-4.1%	10.0%[46.1 µM]
O=C(OCn1ncc(Cl)c(Cl)c1=O)c1ccc(F)cc1	1.12µM*	?	?	-13.3%	-19.9%	?
S=C(Nc1ccc(Cl)c(Cl)c1)NC1CCCCC1	1.1%	?	4.9%	-11.5%	?	?
Cc1cc(-c2cc(-c3ccccc3)on2)nc(NCC2CC2)n1	/	2.3%	6.0%	/	-8.1%	-4.9%
Cc1ccc(OC(=O)c2cc(-c3ccc4c(c3)OCCO4)on2)c(C)c1	/	-4.7%	?	/	-22.2%	/
SMILES	ALDH1A1 block	Tau fibril FP	Tau fibril ThT	HPGD inh	Tau fluor cs	NPSR antagonist
CC(=O)Nc1ccc(NC(=O)COc2ccc([N+](=O)[O-])cc2)cc1	11.2µM*	-2.8%	?	/	-16.0%	-0.1%
COc1ccc2c(c1)CCc1cc(C(=O)N3CCN(c4ccc(N5CCOCC5)nn4)CC3)sc1-2	?	?	8.91µM*	?	-23.7%	-12.1%[46.1 µM]
CC(/C=C1\SC(=S)N(CC(=O)N2CCN(c3ccccc3)CC2)C1=O)=C\c1ccccc1	?	2.2%	?	-6.8%	-22.2%	-1.5%
C=CC(=O)OCCOCCOC(=O)C=C	25.1µM*	/	/	-3.8%	/	/
COc1ccc(/C=C/C(=O)Nc2ccc(OC)nc2)cc1	-10.2%	-12.5%	?	-11.9%	-16.5%	-0.1%
COC(=O)CC1Oc2cc3oc4c(c3cc2O1)C(=O)CC(C)(C)C4 (stereo not drawn)	10µM*	-2.5%	-12.4%	25.1µM*	-9.9%	/
CCCSC1=N/C(=C\C=C\c2ccco2)C(=O)S1	28.2µM*	?	14.1µM*	-27.6%	?	-10.5%[46.1 µM]
COc1ccc(C(C)=O)cc1COC(=O)CNC(=O)c1ccc(Cl)cc1	-0.7%	4.7%	3.5%	15.8µM*	3.0%	23.1%
CCOC(=O)c1sc(=NC(=O)c2ccc(S(=O)(=O)N(C)c3ccccc3)cc2)n(C)c1C	35.9%	1.2%	-8.1%	/	-9.0%	3.16µM*
O=C1NC(=O)/C(=C\c2cn(Cc3ccccc3F)c3ccccc23)N1	14.1µM*	10.6%	-12.2%	/	?	-20.6%
Cc1noc(C)c1-c1cc(NCc2ccccc2)ncn1	5.4%	-6.0%	-5.0%	-18.3%	-10.3%	/
Cc1cc(/C=N/n2cnnc2)c(C)n1-c1cc(Cl)ccc1Cl	22.4µM*	7.0%	-11.4%	-24.3%	-1.9%	?
COc1ccccc1CN1CC[C@@]2(CCCN(S(C)(=O)=O)C2)C1	-9.2%	/	/	0.6%	/	/
Cc1ccc(S(=O)(=O)N2CCOCC2)cc1C(=O)c1nccn1C	18.9µM*	-4.3%	2.6%	/	-4.0%	15.7%
O=c1c(O)c(-c2ccc(O)c(O)c2)oc2cc(O)ccc12	?	8.8%	5.01µM*	?	?	/
